Source: PubChem (The Scripps Research Institute Molecular Screening Center)
The list is not random: actives were taken first. Their share in the collection is about 2.9%.
PLC-beta3 inh: human PLC-beta3 inhibitors, primary screen, biochemical, fluorescence | 1-phosphatidylinositol 4,5-bisphosphate phosphodiesterase beta-3 (Homo sapiens), Q01970 | Purified PLC-beta3, fluorogenic substrate | inhibition, % at 12.2 µM | actives 0.18% (n = 370,000) | AID 720704, 2013; in the data active = inhibition above about 11%
KLK7 zymogen act: proKLK7 zymogen activators, primary screen, biochemical, fluorescence intensity; Kallikrein-7 (Homo sapiens), P49862; purified proKLK7, EDANS-DABCYL substrate fluorescence; 100% is mature enzyme control, 0% vehicle; activation, % at 7 µM; actives 0.9% (n = 370,000);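 active = activation above the mean of all tested compounds plus 3 SD, computed per campaign excluding outliers beyond control limits, cut at about 13% in these data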
ADAM10 inh: human ADAM10 inhibitors, primary screen, biochemical, QFRET, HTS; Disintegrin and metalloproteinase domain-containing protein 10 (Homo sapiens), O14672; recombinant ADAM10, EDANS/DABCYL FRET peptide cleavage, 3 h; inhibition, % at 7 µM; actives 0.62% (n = 370,000); AID 720582, 2013;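 active = inhibition above a per-campaign cutoff equal to the mean of compounds falling between control-based bounds plus 3 SD, cut at about 20% in these data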
Target sequence (O14672 214-748 limits assumed): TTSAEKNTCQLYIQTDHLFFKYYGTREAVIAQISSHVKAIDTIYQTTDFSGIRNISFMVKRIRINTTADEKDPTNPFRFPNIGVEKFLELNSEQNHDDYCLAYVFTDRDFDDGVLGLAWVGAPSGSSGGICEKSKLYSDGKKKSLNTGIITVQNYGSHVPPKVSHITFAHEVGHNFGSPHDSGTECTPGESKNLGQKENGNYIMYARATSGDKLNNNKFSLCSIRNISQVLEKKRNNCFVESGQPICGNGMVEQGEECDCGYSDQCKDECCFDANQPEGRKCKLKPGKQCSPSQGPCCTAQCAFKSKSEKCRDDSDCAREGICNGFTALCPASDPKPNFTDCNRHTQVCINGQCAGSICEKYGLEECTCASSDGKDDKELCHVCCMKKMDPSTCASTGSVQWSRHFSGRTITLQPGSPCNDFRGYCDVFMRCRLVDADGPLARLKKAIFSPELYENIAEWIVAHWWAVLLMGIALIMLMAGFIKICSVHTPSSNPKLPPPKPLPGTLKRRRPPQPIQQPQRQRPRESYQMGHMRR
PLC-gamma1 inh: PLC-gamma1 enzyme inhibitors, primary screen, biochemical, fluorescence, purified enzyme; 1-phosphatidylinositol 4,5-bisphosphate phosphodiesterase gamma-1 (Homo sapiens), P19174; fluorogenic substrate; inhibition, % at 12.2 µM; actives 0.84% (n = 370,000); AID 720700, 2013; in the data active = inhibition above about 9.5%
ADAM17 inh: ADAM17 inhibitors, primary screen, biochemical, QFRET | recombinant ADAM17, EDANS/DABCYL FRET peptide cleavage | inhibition, % at 6.95 µM | actives 0.83% (n = 370,000) | AID 720648, 2013;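 active = inhibition above the mean of compounds lying between control limits plus 3 SD, set per campaign, cut at about 8.5% in these data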
Hits are given with their value; – = inactive; · = no result given; ! = a repeat was not active.

SMILES	PLC-beta3 inh	KLK7 zymogen act	ADAM10 inh	PLC-gamma1 inh	ADAM17 inh
COc1ccc(S(=O)(=O)N(C)C[C@H]2Oc3c(NC(=O)C4CCCCC4)cccc3C(=O)N([C@H](C)CO)C[C@@H]2C)cc1	–	–	–	9.6	–
O=C1c2cccc(OCc3ccc(F)cc3)c2CCN1Cc1ccc(F)cc1	–	–	–	11	–
Cc1ccc(SCc2c(C(=O)N/N=C/c3ccc4c(c3)OCO4)nnn2-c2nonc2N)cc1	–	–	–	–	–
C[C@H](CO)N1C[C@H](C)[C@@H](CN(C)C(=O)Nc2ccc(C(F)(F)F)cc2)Oc2c(NC(=O)Nc3ccc(C(F)(F)F)cc3)cccc2C1=O	–	–	29	–	12
NC(=S)Nc1cc2ccccc2c2ccccc12	–	14	–	–	–
O=C(/C=C/c1ccc(Cl)cc1)NC(=S)Nc1ccc(C(=O)O)cc1	–	–	–	11	–
COc1cccc(-c2nnc(SC(C(=O)c3c[nH]c4ccccc34)c3ccccc3)n2C)c1 (stereo not drawn)	–	–	–	–	–
Cc1cc2nc(/C=C/c3cccnc3)[nH]c2cc1C	–	44	–	–	–
CN(C)S(=O)(=O)c1cccc(-c2nnc(SCc3ccc4c(c3)OCCO4)o2)c1	–	–	20	–	12
COc1ccc(/C=C/c2cc(-c3ccc(C)cc3)o[n+]2C)cc1	–	32	–	–	–
COc1ccc(S[C@]2(C(=O)N3CCN(c4ncccn4)CC3)CC(=O)N(c3ccc(OC)cc3)[C@@H]2c2ccc(OC)cc2)cc1	–	–	–	–	–
Cn1c(=O)c2cc(NC(=O)NCc3ccc(F)cc3)ccc2n1C/C=C/c1ccccc1	–	–	–	–	–
NC(=O)c1c(N)[nH]c(C(=O)c2ccccc2)c1-c1cccc2ccccc12	–	·	–	–	–
Cc1ccc(S(=O)(=O)N2CCCCC2)cc1NC(=O)CSc1ncccn1	–	–	–	–	–
O=C(C[C@@H]1C[C@@H]2c3cc(NS(=O)(=O)c4ccc(F)cc4)ccc3O[C@@H]2[C@H](CO)O1)NCc1ccc(Oc2ccccc2)cc1	–	–	–	9.6	–
COc1ccc(NC(=O)N(C)C[C@H]2Oc3c(NC(=O)C4CCCCC4)cccc3C(=O)N([C@H](C)CO)C[C@@H]2C)cc1	–	–	–	–	–
CCCCCCCCCCCCN1[C@@H](CC(=O)O)c2cc(C(F)(F)F)ccc2S1(=O)=O	–	–	22	–	–
Cc1ccc(C(=O)C2CCN(CC(=O)N3CCOCC3)CC2)cc1	–	–	–	–	–
O=C(NC1CCCCC1)O[C@H]1CC[C@@]23CCCN2C(=O)CCC[C@H]3C1	–	·	–	–	–
Cc1c(NC(=O)CN2CC(C)OC(C)C2)c(=O)n(-c2ccccc2)n1C (stereo not drawn)	–	–	–	14!	–
CCC[C@@H](CN1CCC[C@H]1CN1C(N)=NC[C@H]1CC(C)C)N1C[C@@H](Cc2ccccc2)N(CCc2ccc(Cl)c(Cl)c2)C1=N	12	–	–	–	–
C1CSC2(N1)C1CC3CC(C1)CC2C3 (stereo not drawn)	12	–	–	–	–
CCCCn1c(=O)nc2n(-c3ccccc3C)c3ccccc3cc-2c1=O	–	–	–	–	–
COC(=O)[C@H](C)NC(=O)C(Cc1ccc2c(c1)OCO2)NC(C)=O (stereo partly drawn)	–	–	–	–	–
C[C@H](CO)N1C[C@H](C)[C@@H](CN(C)Cc2ccc(Oc3ccccc3)cc2)Oc2c(NC(=O)C3CC3)cccc2C1=O	–	–	22	–	–
SMILES	PLC-beta3 inh	KLK7 zymogen act	ADAM10 inh	PLC-gamma1 inh	ADAM17 inh
C[C@H](CO)N1C[C@H](C)[C@@H](CN(C)CC2CCCCC2)Oc2c(NS(=O)(=O)c3ccccc3)cccc2C1=O	11	–	–	–	–
CC12CCC(=O)C=C1CCC1C2CCC2(C)C(c3csc(N)n3)CCC12 (stereo not drawn)	–	–	24	–	–
CC(=O)Nc1cc2c(cc1Br)-c1ccccc1C2	–	–	–	–	–
Clc1ccc(C2=NNC(=NCc3ccc4c(c3)OCO4)SC2)cc1	–	–	–	–	12
O=C(N/C(=C\c1ccc(Cl)cc1)C(=O)N1CCOCC1)c1ccc([N+](=O)[O-])cc1	–	–	–	15	–
C[C@@H]1CN([C@H](C)CO)C(=O)Cc2cc(NC(=O)Nc3ccccc3)ccc2O[C@@H]1CN(C)Cc1ccc2c(c1)OCO2	–	–	20	–	–
COc1ccc(C2Nc3ccccc3C(=O)N2NC(C)=O)cc1OC (stereo not drawn)	–	–	–	–	–
O=C(O)CCCCCn1c(SCC(=O)c2ccc(O)c(O)c2)nc2ccsc2c1=O	–	–	–	11	–
O=C(COC(=O)CNC(=O)c1ccccc1F)NC12CC3CC(CC(C3)C1)C2	–	–	–	12	–
COCC(=O)N(Cc1ccccc1)c1ccccc1C(=O)Nc1cc(OC)ccc1OC	–	–	–	–	–
CC1(C)CC2CC(C)(CN2S(=O)(=O)c2ccc(C(=O)Nc3cccc(S(=O)(=O)N4CCOCC4)c3)cc2)C1 (stereo not drawn)	–	–	26	–	20
COC(=O)[C@]12C[C@H](CC(=O)NCCc3ccccc3OC)C(=O)N(CCC3=CCCCC3)C1=C[C@H](C(C)(C)C)O[C@@H]2C	–	–	–	–	–
COc1ccc(OC)c(NC(=O)c2nnn(Cc3ccccc3C)c2N)c1	–	–	27	–	–
O=C(NCCc1ccccc1F)c1cc2ccccn2n1	–	–	–	–	–
O=C(O)c1ccc2c(c1)C(=O)N(CCC1=CCCCC1)C2=O	–	–	–	13	–
CC(C)C[C@H]1CN([C@@H](Cc2ccccc2)CN2CCC[C@@H]2CN2C(=O)C(=O)NC[C@@H]2Cc2ccc(O)cc2)C(=O)C(=O)N1CC1CCCCCC1	–	–	–	–	–
COCc1cc(N2CCN(C(=O)OC(C)(C)C)C[C@@H]2C)ccc1N1CCN(Cc2ccccc2)[C@@H](C)C1	–	–	–	–	–
